# Where a name gives a salt, the structure may show the parent alone. ± gives the standard deviation of the averaged measurements.
# Test system: Danio rerio Tg(wt1b:EGFP) embryo, pronephros
# Assay: pronephric angle neck segment to proximal convoluted tubule (mean of left and right), fold change vs DMSO control; higher = larger pronephric angle
# Conditions: 25 µM; exposure: 24-48 hpf
# In short: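 Dechorionated Tg(wt1b:EGFP) zebrafish embryos were treated with 25 μM compound in 0.5% DMSO, in HEPES-buffered E3 with 0.003% PTU, from 24 to 48 hpf at 28.5°C. On maximum projections of dorsal pronephros images, 16 hand-placed reference points in Fiji gave distances and angles, and values more than 2 SD from the feature mean were left out. Results are fold changes over the mean of same-day DMSO-treated embryos.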
row,SMILES,pronephric angle neck segment
1,C[C@@H]1C[C@@H]([C@H](O)CC2CC(=O)NC(=O)C2)C(=O)[C@@H](C)C1 [Cycloheximide],1.73 ± 0.19
2,NCCCNCCSP(=O)(O)O [Amifostine],1.02 ± 0.074
3,CC(C)N(CCC(C(N)=O)(c1ccccc1)c1ccccn1)C(C)C (stereo not drawn) [Disopyramide],1.05 ± 0.038
4,C[N+]1(C)[C@@H]2CC[C@H]1C[C@@H](OC(=O)C(CO)c1ccccc1)C2 (stereo partly drawn) [Methylatropine nitrate],1.06 ± 0.017
5,Oc1ccc2c3c1O[C@H]1[C@@H](O)CC[C@@]4(O)[C@@H](C2)N(CC2CCC2)CC[C@]314 [Nalbuphine hydrochloride],1.04 ± 0.0056
6,C=CC[C@]1(O)CC[C@H]2[C@@H]3CCC4=CC(=O)CCC4=C3C=C[C@@]21C [Altrenogest],0.981 ± 0.072
7,C[C@]12CC[C@@H]3c4ccc(OC(=O)N(CCCl)CCCl)cc4CC[C@H]3[C@@H]1CC[C@@H]2O [Estramustine],1.1 ± 0.03
8,"NCC(O)c1ccc(O)cc1 (racemic) [(+,-)-Octopamine hydrochloride]",0.987 ± 0.059
9,C#CCN(C)[C@H](C)Cc1ccccc1 [Selegiline hydrochloride],0.98 ± 0.017
10,CN1C(=O)CCS(=O)(=O)C1c1ccc(Cl)cc1 (stereo not drawn) [Chlormezanone],0.989 ± 0.059
11,O=P1(N(CCCl)CCCl)NCCCO1 (stereo not drawn) [Cyclophosphamide],1.09 ± 0.028
12,CC(=O)NC1CCSC1=O (racemic) [N-Acetyl-DL-homocysteine Thiolactone],1 ± 0.066
13,CCC1(c2cccc(O)c2)CCCCN(C)C1 (stereo not drawn) [Meptazinol hydrochloride],0.984 ± 0.06
14,NC(=O)C[S+]([O-])C(c1ccccc1)c1ccccc1 (stereo not drawn) [Modafinil],1 ± 0.041
15,CC(C)CC(N(C)C)C1(c2ccc(Cl)cc2)CCC1 (stereo not drawn) [Sibutramine hydrochloride],1.08 ± 0.054
16,O=[N+]([O-])O[C@@H]1CO[C@H]2[C@@H]1OC[C@@H]2O [Isosorbide mononitrate],0.986 ± 0.021
17,CN1C[C@H](CNC(=O)OCc2ccccc2)C[C@@H]2c3cccc4c3c(cn4C)C[C@H]21 [Metergoline],0.9894 ± 0.0045
18,CC(=O)OC1CN2CCC1CC2 (stereo not drawn) [Aceclidine Hydrochloride],0.99 ± 0.044
19,Fc1ccc(C(OCCN2CCN(CCCc3ccccc3)CC2)c2ccc(F)cc2)cc1,1.02 ± 0.097
20,C=CCN1CC[C@]23c4c5ccc(O)c4O[C@H]2C(=O)CC[C@@]3(O)[C@H]1C5 [Naloxone hydrochloride],1.05 ± 0.017
21,C1CCc2nnnn2CC1 [Pentylenetetrazole],0.956 ± 0.021
22,C[C@]12CC[C@H](O)C[C@H]1CC[C@@H]1[C@@H]2CC[C@]2(C)[C@@H](C3=CC(=O)OC3)CC[C@]12O [Digitoxigenin],1.03 ± 0.066
23,CC(C)[N+](C)(CCC(C(N)=O)(c1ccccc1)c1ccccc1)C(C)C [Isopropamide iodide],0.983 ± 0.025
